Experimental findings from ChEMBL document CHEMBL4513154, “CO-ADD screening of Jain University (India) compounds” are described below.

SMILES strings stand for the structures. Measured potencies and affinities stand elsewhere.

The first assay concerns Candida albicans. The note with it: 32 ug/mL.
`N#Cc1ccccc1-c1ccc(Cn2c(-c3cscn3)nc3c(Cl)cccc32)cc1`: the Inhibition (as a rule, the drop in the measured response relative to a control, in per cent) was determined as 5.26%. Still for that read-out and setting: as for `CCc1ccc(-n2c(-c3sc(Nc4ccccc4)nc3N)nc3ccccc3c2=O)cc1`, the figure is 0.25%; as for `Nc1nc(Nc2ccccc2)sc1-c1nc2ccccc2c(=O)n1-c1ccccc1`, 6.03%; as for `Nc1nc(Nc2ccccc2)sc1-c1nc2ccccc2c(=O)n1-c1ccc(Cl)cc1`, 3.54%.

The subject of another assay is Cryptococcus neoformans. The conditions noted are these: Concentration 32 ug.mL-1; ASSAY_TEST Inhibition of Fungal Growth; detection method Resazurin; Absorption (OD600-OD570); plate type 384well; NBS; CORNING #3640.
`N=C(Nc1ccccc1Cl)c1cscn1`: the Inhibition is reported as -8.23%. The same measure, in the same setting: as for `Clc1cccc2c1nc(-c1cscn1)n2Cc1ccccc1`, the figure is -32.31%. On the same count and under the same terms, in the case of `Clc1ccc2c(c1)nc(-c1cscn1)n2Cc1ccccc1` it was -24.56%; in that of `Fc1cc(Cn2c(-c3cscn3)nc3c(Cl)cccc32)cc(C(F)(F)F)c1`, -8.45%. On to `N#Cc1ccccc1-c1ccc(Cn2c(-c3cscn3)nc3cc(Cl)ccc32)cc1`, for which the Inhibition is listed as -36.18%. Same read-out and setting: as for `Clc1cccc2[nH]c(-c3cscn3)nc12`, the figure is -19.67%. For `CCc1ccc(Nc2nc(N)c(-c3nc4ccccc4c(=O)n3-c3ccc(Cl)cc3)s2)cc1`, the Inhibition is given as -34.77%. Still for that read-out and setting: as for `Clc1ccc2nc(-c3cscn3)n(Cc3ccccc3)c2c1`, the figure is -41.97%; as for `N#Cc1ccccc1-c1ccc(Cn2c(-c3cscn3)nc3ccccc32)cc1`, -25.26%; as for `Nc1nc(Nc2ccc(Cl)cc2)sc1-c1nc2ccccc2c(=O)n1-c1ccccc1`, -54.18%. Still for that read-out and setting: in the case of `N=C(Nc1ccccc1)c1cscn1` it was 4.1%. Same read-out and setting: as for `Cn1c(-c2cscn2)nc2c(Cl)cccc21`, the figure is -43.05%; as for `N#Cc1ccccc1-c1ccc(Cn2c(-c3cscn3)nc3ccc(Cl)cc32)cc1`, -28.09%.
